Compound activity as filed in PubChem.
Hits are enriched below; roughly 3.1% of the tested compounds scored in any of these assays.
TSG101-PTAP inh – blocks PTAP/TSG101 interaction to inhibit HIV-1 budding | Fluorescence polarization, FITC-PTAP peptide / Tsg101 binding | AID 493005 | Potency, µM (highest dose often 115 µM), inactives show top-dose activity change, negative = inhibition, actives largely listed as inhibitors | 340,000 tested, under 10 active; active means well fitted inhibition curve with a large enough effect in the main read-out, with a control signal flat, not every such curve was filed as active; inconclusive means small, poorly fitted or top-dose-only effect, or effect the other way, or a change in a side signal; inactive means no such curve, though single readings can be large or run the other way; further: potency means the concentration at half of the fitted maximal effect; % of control where 0% means no effect
Target sequence (Q99816 whole entry, looked up): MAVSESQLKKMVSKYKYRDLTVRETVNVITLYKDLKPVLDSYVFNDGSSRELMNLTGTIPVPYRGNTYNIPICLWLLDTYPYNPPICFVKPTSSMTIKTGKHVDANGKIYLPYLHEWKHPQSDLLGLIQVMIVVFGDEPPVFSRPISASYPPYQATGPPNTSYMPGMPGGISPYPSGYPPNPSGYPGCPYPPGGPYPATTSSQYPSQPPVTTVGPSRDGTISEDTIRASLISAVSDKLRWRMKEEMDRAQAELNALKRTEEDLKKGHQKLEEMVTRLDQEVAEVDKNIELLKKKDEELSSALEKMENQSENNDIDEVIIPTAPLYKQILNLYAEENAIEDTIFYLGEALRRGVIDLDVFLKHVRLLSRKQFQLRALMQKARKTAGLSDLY
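Steps: Tsg101 binding domain dispensed (10 uM final), compounds pinned in DMSO, FITC-labeled PTAP-motif peptide added (50 nM final); after 20 min binding at room temperature, polarization measured.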
PLK1 PBD block – PLK1 (human) polo-box domain binding inhibition; P53350; Plk1 PBD binding of FITC phosphopeptide, fluorescence polarization; Potency, µM, without a hit: max response, negative = inhibition, actives largely listed as inhibitors; 2.8% of 360,000 active; AID 720504; further: potency means the concentration at half of the fitted maximal effect; series mostly up to about 57 µM; on the % scale 0 is the no-effect control and ±100 the full control effect; nearly all actives have a fitted effect of over 65% in size
uPA surface inh – cell surface uPA generation inhibition; cell surface uPA generation assay, qHTS; Potency, µM (top dose mostly 38.3 µM), inactives show at the highest dose activity change, negative = inhibition, actives largely listed as inhibitors; 0.31% of 330,000 active; AID 540303; active means well fitted inhibition curve with a large enough effect; inconclusive means small, poorly fitted or top-dose-only effect; inactive means no such curve, though single readings can be large or run the other way; tested in mouse RAW 264.7 cells; further: potency means the concentration at half of the fitted maximal effect; on the % scale 0 is the no-effect control and ±100 the full control effect; nearly all actives have a fitted effect of over 55% in size
VDR inhibitor – vitamin D3 receptor (human) inhibition. Potency, µM, inactives show max response, negative = inhibition, most hits filed as inhibitors. VDR-SRC2-3 peptide fluorescence polarization, 2 h. 0.93% of 400,000 active; further: potency means the concentration at half of the fitted maximal effect; on the % scale 0 is the no-effect control and ±100 the full control effect
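Compounds are added to VDR with labelled SRC2-3 coactivator peptide and held 2 h at room temperature. Inhibition of the VDR–peptide interaction is then read as a change in fluorescence polarization.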
TSHR antag – blocks TSH signaling through the human TSH receptor; TSHR-expressing cells, TSH-stimulated cAMP HTRF, 2 h; active compounds read low; activity change, negative = inhibition, % at 11.5 µM; 0.2% of 330,000 active; P16473;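 active means activity change below a set negative limit, meaning inhibition stronger than a set level, cut at about -70% in these data; inconclusive means activity change between two set negative limits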; further: on the % scale 0 is the no-effect control and ±100 the full control effect
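Competitive HTRF cAMP read-out (cryptate anti-cAMP antibody, cAMP-d2; 30 min, room temperature) in freshly harvested TSHR cells. Compounds added before TSH at EC80 (4nM final), followed by 2 hours' incubation at 37 deg C.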
* = called active by the depositor; ? = inconclusive; . = no result given; ! = not confirmed by another sample. Unless noted, the call rests on the fitted dose curve; in most records, active means well fitted curve in the direction sought with a large enough effect; inconclusive means small, poorly fitted or top-dose-only effect, or another doubt; inactive means no such curve, though single readings can be large; an effect the other way counts as inactive or inconclusive.

SMILES	TSG101-PTAP inh	PLK1 PBD block	uPA surface inh	VDR inhibitor	TSHR antag
Cc1nn(-c2ccccc2)c(Cl)c1C1C(C#N)=C(N)Oc2n[nH]c(C)c21 (stereo not drawn)	4.5%	23.8µM*	2.7%	-12.6%	-10.8
O=C(CCS(=O)(=O)c1ccc(Br)cc1)NCc1ccc(F)cc1	-0.7%	-19.2%	-5.8%	?	-126.0*
Cn1nnnc1Sc1ncnc2scc(-c3cccc(C(F)(F)F)c3)c12	-1.0%	.	8.91µM*	?	-1.0
O=C(NCc1ccccc1)c1ccc2c(=O)[nH]c3c(C(=O)NCC4CCCO4)sc(=S)n3c2c1 (stereo not drawn)	-5.8%	?	-3.0%	-13.7%	-23.2
Cn1c(=O)c2c(SCC(=O)NCc3ccco3)nc(-c3cccc(F)c3)nc2n(C)c1=O	.	.	.	8.0%	.
O=C1/C(=C\c2ccc(-c3ccccc3[N+](=O)[O-])o2)C(c2ccccc2)=NN1c1ccccc1	-1.8%	3.36µM*	-4.5%	-22.7%	-2.4
COCCNc1nc(NCCN2CCNC2=O)c2sccc2n1	.	-5.7%	.	.	.
NC(=O)NC(=O)COC(=O)/C=C/c1cccc(Br)c1	-8.0%	-2.0%	9.7%	-14.7%	5.6
CS(=O)(=O)C1=NSC2=NC(=O)/C(=C\c3ccc(-c4ccccc4)o3)C(=N)N21	.	.	.	.	-31.2
O=C(O)COc1ccccc1C=NNc1ccc([N+](=O)[O-])cc1S(=O)(=O)Nc1ccc(Cl)cc1	-4.9%	23.8µM*	-0.9%	?	-15.5
COC(=O)c1ccc(C(=S)N2CCOCC2)cc1	0.0%	11.9µM*	2.1%	-1.0%	9.9
CC(C)c1nn2c(=O)cc(COc3cccc(NC(=O)c4ccco4)c3)nc2s1	0.9%	23.8µM*	1.6%	-32.5%	18.0
COc1ccc(/C=C/c2ccc(=O)n(Cc3ccccc3)n2)cc1	-0.5%	11.9µM*	-1.0%	?	-7.0
CCOc1cccc(CC(=O)N2CCc3c([nH]c4ccccc34)C2c2ccc(Cl)cc2)c1OCC (stereo not drawn)	.	.	.	6.9%	.
O=C(c1ccc(Cl)c(S(=O)(=O)N2CCOCC2)c1)N(Cc1ccco1)Cc1cccs1	0.8%	-0.7%	1.12µM*	-13.1%	5.7
CC(NS(=O)(=O)c1ccc(Cl)cc1)C(=O)OCC(=O)Nc1ccc(N(C)C)cc1 (stereo not drawn)	-1.2%	-4.9%	8.0%	?	-13.5
O=C(O)C=Cc1ccc(Cn2ccnc2)cc1	.	.	.	-0.3%	.
Cc1nc2nc(NC(=O)c3ccc(Cl)cc3)[nH]n2c(=O)c1Cc1ccccc1	.	.	.	4.6%	.
CCC(=O)Nc1c(C#N)c2nc3ccccc3nc2n1C1CCCCC1	-6.4%	-0.1%	-1.8%	6.4%	2.4
CC(=O)N1c2ccccc2CC1C(=O)N1CCN(c2cc(Cl)ccc2C)CC1 (stereo not drawn)	.	.	.	10.3%	.
Cc1ccc2c(c1C)NC(C(=O)O)C1CC=CC21 (stereo not drawn)	-6.4%	18.9µM*	13.9%	24.8%	4.9
Cc1ccc(NC(=O)Cn2c(=O)oc3cc(S(=O)(=O)N4CCC(C)CC4)ccc32)cc1Cl	.	.	.	-1.6%	.
Cc1ccc(S(=O)(=O)NN=Cc2c(O)ccc3ccccc23)cc1	.	-13.2%	.	.	.
CCOC(=O)N1CCN(C(=O)c2ccc(CS(=O)c3cccc(C)c3)o2)CC1 (stereo not drawn)	.	-9.9%	.	.	.
Cc1nn(CC(=O)NCCc2ccccc2)c(=O)c2nn(-c3ccccc3)c(C)c12	.	.	.	0.5%	.
CCCCNc1ccc2c3c(cccc13)C(=O)N(CCCC)C2=O	?	2.12µM*	0.8%	-5.1%	-20.1
